# Rab9 promoter act – qHTS Assay for Rab9 Promoter Activators. Huh7 Rab9 promoter-luciferase reporter, luminescence, 24 h. Potency, µM (highest dose often 9.22 µM), usual class: activators. hit rate 2.8% among 320,000. AID 485297, 2010; note: nearly all actives have a fitted effect of over 60% in size
#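 Measured in stably transfected Huh7 cells bearing a Rab9 promoter–luciferase construct: 24 h compound treatment at 37 °C, followed by luminescence detection.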
# SMN2 splice enh – qHTS Assay for Enhancers of SMN2 Splice Variant Expression; HEK293 SMN2-luciferase splicing reporter, luminescence, 30-36 h; Potency, µM (highest dose often 46.1 µM), usual class: activators; hit rate 2.8% among 210,000; note: nearly all actives have a fitted effect of over 55% in size
#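 qHTS luciferase splicing reporter: luminescence rises when SMN2 exon 7 is included in transfected HEK293 cells. Compound exposure lasted 30-36 h at 37C, with 4.5 mM final sodium butyrate as control, followed by a ONE-Glo read.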
# ELG1 repair inh – qHTS screen for small molecules that inhibit ELG1-dependent DNA repair in human embryonic kidney (HEK293T) cells expressing luciferase-tagged ELG1; Potency, µM (highest dose often 46.1 µM), usual class: inhibitors; HEK293T ELG1-luciferase reporter, luminescence, 16 h; DNA damage induced by 5-fluorouridine; AID 504467, 2011; hit rate 2.3% among 330,000; note: nearly all actives have a fitted effect of over 55% in size
#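 Step one: seed 2,000 cells per well. Step two: pin-transfer compound or DMSO alongside 5-fluorouridine. Step three: incubate 16 hr, 37 °C, 5% CO2. Step four: add ONE-Glo, wait 30 min, read luminescence.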
# FLuc counter – qHTS profiling assay for firefly luciferase inhibitor/activator using purifed enzyme and Km concentrations of substrates (counterscreen for miR-21 project); purified FLuc, Km substrates, luminescence inhibition; Potency, µM (titrated, usually from 57.5 µM), hits mostly inhibitors; hit rate 6.9% among 360,000; AID 588342, 2011; note: nearly all actives have a fitted effect of over 55% in size
# Target sequence (P08659 whole entry, looked up): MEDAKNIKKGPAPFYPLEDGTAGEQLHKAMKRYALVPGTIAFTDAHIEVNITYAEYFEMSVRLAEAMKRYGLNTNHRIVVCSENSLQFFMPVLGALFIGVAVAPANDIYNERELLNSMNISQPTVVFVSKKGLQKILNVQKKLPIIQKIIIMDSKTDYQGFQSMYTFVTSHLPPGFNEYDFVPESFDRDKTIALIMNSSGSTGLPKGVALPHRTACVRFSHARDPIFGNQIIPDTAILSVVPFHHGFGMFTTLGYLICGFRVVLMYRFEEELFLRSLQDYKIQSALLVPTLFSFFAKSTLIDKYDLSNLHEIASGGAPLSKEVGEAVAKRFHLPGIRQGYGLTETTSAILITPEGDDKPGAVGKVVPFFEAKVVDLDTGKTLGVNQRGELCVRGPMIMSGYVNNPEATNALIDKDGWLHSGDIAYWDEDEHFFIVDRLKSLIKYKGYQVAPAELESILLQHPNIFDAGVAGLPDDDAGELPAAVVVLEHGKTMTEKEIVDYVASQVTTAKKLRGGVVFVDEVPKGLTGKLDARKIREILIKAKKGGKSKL
#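 Purified P. pyralis luciferase, 10 nM final, with Km-level 10 uM D-luciferin and 10 uM ATP in 50 mM Tris acetate pH 7.5, 10 mM Mg acetate, 0.01% Tween-20, 0.05% BSA; 6-point qHTS titration about 60 µM downward; luminescence read.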
# ELG1 genotox – qHTS screen for small molecules that induce genotoxicity in human embryonic kidney (HEK293T) cells expressing luciferase-tagged ELG1. HEK293T ELG1-luciferase reporter, luminescence, 16 h. Potency, µM (titrated, usually from 46 µM), most hits filed as activators. hit rate 1.3% among 330,000. AID 504466, 2011; note: nearly all actives have a fitted effect of over 60% in size
#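 Screening used a luciferase reporter fused to human ELG1 in HEK293T cells. Luminescence was read on a CCD plate imager after 16 hr exposure and 30 min ONE-Glo incubation.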
# NPC1 prom act – qHTS Assay for NPC1 Promoter Activators; hit rate 2.4% among 320,000; Huh7 NPC1 promoter luciferase reporter, 24 h; Potency, µM (titrated, usually from 9.22 µM), hits mostly activators; note: nearly all actives have a fitted effect of over 60% in size
#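 Quantitative HTS used a cell-based reporter: Huh7 cells stably bearing the NPC1 promoter upstream of luciferase were treated with compounds for 24 h, and promoter activation was read as luminescence.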
# A number is an active result; i = inactive; ? = inconclusive; nt = not tested or not shown; [ ] = remark or other dose. Compounds with a hit are over-represented: about 9.2% of the library has one in this group of screens. Calls come from the whole dose curve; as a rule, active = well fitted curve in the direction sought with a large enough effect; inconclusive = small, poorly fitted or top-dose-only effect, or another doubt; inactive = no such curve, though single readings can be large; an effect the other way counts as inactive or inconclusive.
SMILES,Rab9 promoter act,SMN2 splice enh,ELG1 repair inh,FLuc counter,ELG1 genotox,NPC1 prom act
O=C1CCCC(=O)C1=C1SCCS1,i,i,i,i,i,i
CCOC(=O)c1c(NC(=O)/C=C/C(=O)O)sc(C)c1-c1ccc(C(C)(C)C)cc1,i,i,11.6µM,?,i,i
CC(C)(C)OC(=O)CNC(=O)c1[nH]cnc1C(=O)Nc1ccc(Cl)cc1,i,nt,i,i,i,i
Cc1onc(-c2c(F)cccc2Cl)c1C(=O)N(C)CCc1ccccn1,i,nt,i,i,i,i
O=C(Nc1ccc(Cl)c(-c2nc3ccccc3[nH]2)c1)c1ccc2c(c1)OCO2,i,i,21µM,12µM,i,i
COc1ccc(C2=NS(=O)(=O)N(C)C(C(=O)N3CCOCC3)=C2)cc1OC,i,nt,i,i,i,i
COC(=O)C1=NN(C(=O)c2ccccc2)C(O)(c2ccc([N+](=O)[O-])cc2)C1 (stereo not drawn),i,nt,i,24µM,i,i
N#Cc1cc([N+](=O)[O-])cnc1NCC(O)CO (stereo not drawn),i,i,i,i,i,i
N/C(=N\OC(=O)c1ccoc1)c1ccc(Br)cc1,3.2µM,nt,?,6.7µM,3.7µM,2.5µM
COc1ccccc1CCNS(=O)(=O)CCNC(=O)c1ccccc1,i,nt,i,i,i,i
CCOC(=O)c1cc2c(=O)n3ccccc3nc2n(CC2CCCO2)c1=NC(=O)c1cccc(C)c1 (stereo not drawn),nt,i,nt,i,nt,nt
CCOc1ccc(-c2nnc(SCC(=O)N3CCCC3)o2)cc1,?,nt,?,21µM,?,?
COc1ccccc1-n1c(CNC(=O)c2ccc(S(=O)(=O)N3CCCCC3)cc2)n[nH]c1=S,i,nt,i,i,i,i
N/C(=N\OC(=O)CC1CCCCC1)c1ccccn1,i,i,?,0.601µM,?,i
COc1cc(Cl)c(C)cc1NC(=O)c1cnc(N2CCCCC2)c2ccccc12,nt,nt,nt,i,nt,nt
C=C1C=C(C(F)F)n2ncc(C(=O)NCc3ccccc3C(F)(F)F)c2N1,nt,nt,nt,i,nt,nt
CCOc1cc(/C=N/Nc2nc(-c3cccc(S(=O)(=O)N4CCCC4)c3)cs2)ccc1O,i,i,21µM,i,i,i
N/C(=N\c1nc2ccccc2o1)NC(=O)c1cccc(Cl)c1,i,nt,i,i,i,i
CCn1c(C(=O)N2CCc3ccccc3C2)cc2oc3ccccc3c21,i,i,?,?,i,i
CCCCOC(=O)c1ccc(NC(=O)c2nn(C)cc2Br)cc1,i,i,i,21µM,i,i
Cc1ccc(/C=C/c2nc3ccccc3c(=O)[nH]2)cc1,0.355µM,nt,?,0.151µM,?,0.501µM
O=C(NCc1ccccc1)Nc1cccn(Cc2ccc(Cl)cc2)c1=O,i,nt,i,?,i,i
COC(=O)c1sc(NC(=O)c2oc3ccccc3c2C)nc1C,?,7.1µM,?,?,2.3µM,?
CC(=O)N(/N=C1/C(=O)Nc2ccccc21)c1ccccc1,?,nt,?,i,i,?
Cc1cccc(NC(=O)NNC(=O)c2cc(-c3ccccc3Cl)nc3ccccc23)c1,i,i,i,i,i,i
SMILES,Rab9 promoter act,SMN2 splice enh,ELG1 repair inh,FLuc counter,ELG1 genotox,NPC1 prom act
Cc1ccc(C(=O)Cn2nnc3ccccc32)cc1C,0.79µM,?,?,4.8µM,?,1.4µM
CCCc1cc(=O)oc2cc(C)cc(OCC(=O)Nc3ccc(CN4CCOCC4)cc3)c12,i,nt,15µM,i,i,i
CCOC(=O)c1cn2nc(N3CCCCC3)ccc2n1,0.13µM,nt,?,0.95µM,0.58µM,0.32µM
COC(=O)c1ccccc1NC(=O)CCCn1nc(C)c2sc3ccccc3c2c1=O,nt,nt,nt,i,nt,nt
Cc1ccc(OCCC(=O)O)cc1,i,nt,i,i,i,i
CC1(C)Cc2c(cnn2-c2ccccc2)C(NC(=O)CCc2ccc(=O)[nH]n2)C1 (stereo not drawn),i,nt,i,i,i,i
CCOc1nc(NCCO)nc(Nc2ccc([N+](=O)[O-])cc2)n1,i,i,10µM,i,i,i
CCN(CC)S(=O)(=O)c1cccc(C(=O)NC2=NCCS2)c1,i,nt,i,i,i,i
COc1ccc(/C=C/C(=O)Nc2nc(C)c(C(=O)N(C)C)s2)cc1OC,i,i,i,i,i,i
O=[N+]([O-])c1ccc(O)c(Nc2c([N+](=O)[O-])ccc3nonc23)c1,i,nt,?,?,i,i
Oc1ccc(O)cc1,i,i,nt,nt,nt,i
CCc1c2c(nc3cccc(C(C)C)c13)-c1cccc(=O)n1C2,nt,i,nt,nt,nt,nt
O=C(Nc1ccc2c(c1)CCC2)c1cccc(F)c1,1.4µM,11µM,?,5.4µM,8.2µM,3.2µM
Cc1ccc(-c2cnc(-c3ccncc3)o2)cc1,?,22µM,?,6.7µM,18µM,?
O=C(O)CC(c1cccc([N+](=O)[O-])c1)N1Cc2ccccc2C1=O (stereo not drawn),i,nt,i,i,i,i
CS(=O)(=O)N1CCc2cc(C(=O)Nc3ccc(Cl)cc3)ccc21,?,nt,i,?,i,?
Cc1cc(C)c(NC(=O)CN(C)C(=O)c2ccc(OCc3ccccc3)cc2)c(C)c1,i,nt,?,?,i,i
C=CCN(CC=C)S(=O)(=O)c1ccc(C(=O)Nc2nnc(CSC)o2)cc1,i,i,18µM,i,i,i

# Bioassay records (PubChem BioAssay)
